# AMA1-RON2 inh: inhibitors of Plasmodium falciparum AMA1-RON2 interaction; Potency, µM (doses to about 58.2 µM), for inactives: at the top dose activity change, negative = inhibition, usual class: inhibitors; hit rate 0.2% among 360,000; AlphaScreen AMA1-biotinylated RON2 peptide binding;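 note: 0% = vehicle wells and -100% = peptide control; nearly all actives have a fitted effect of over 45% in size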
#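 AMA1 (3D7) with his tag at 25 nM final met compounds first, then biotinylated RON2 peptide at 25 nM; detection used donor plus acceptor beads, 10 µg/mL apiece, read by AlphaScreen after 30 min at room temperature.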
# LmPK inhibitor: inhibitors of Leishmania mexicana pyruvate kinase. Potency, µM (titrated, usually from 57.5 µM), for inactives: at the highest dose activity change, negative = inhibition, usual class: inhibitors. purified LmPK, Kinase-Glo ATP luminescence, 1 h. AID 1721. hit rate 0.37% among 290,000; note: % is set by controls: 0 for no effect and ±100 for the full control effect
#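 Purified LmPK (0.1 nM) with 0.5 mM PEP and 0.1 mM ADP in imidazole buffer pH 7.2 with MgCl2/KCl, 1 h at room temperature. ATP formed was read by luciferase luminescence and normalized to no-enzyme and uninhibited controls.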
# Giardia FBPA inh-1: blocks Giardia fructose-bisphosphate aldolase activity; A8B2U2; hit rate 0.71% among 290,000; Potency, µM (doses to about 59.6 µM), without a hit: top-dose activity, negative = inhibition, most hits filed as inhibitors; purified Giardia FBPA; AID 2451; note: % is set by controls: 0 for no effect and ±100 for the full control effect; nearly all actives have a fitted effect of over 55% in size
#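 40 nM FBPA preincubated 10 min at RT with compound (up to 57.5 uM final), then substrate plus GAPDH/TPI/NAD/arsenate coupling and diaphorase/resazurin added. Fluorescence read after 20 min at RT, 525/598 nm.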
# NS1 inh: blocks influenza NS1 protein function; hit rate 0.4% among 270,000; Potency, µM (top dose mostly 46.1 µM), for the others: at the highest dose activity, positive = more growth; calls by dose curve; note: actives are rising curves; nearly all actives have a fitted effect of over 50% in size
#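 OD600 was taken as the measure of yeast growth restored by compound in an NS1-expressing S. cerevisiae strain. Cells had been washed out of glucose medium and diluted 1:100 into galactose -URA medium, pH 6.0.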
# Tb PYK inh: T. brucei pyruvate kinase inhibition; Q57TT1; TbPYK enzyme, Kinase-Glo Plus ATP luminescence, 45 min; Potency, µM (highest dose often 76.8 µM), for inactives: top-dose activity, negative = inhibition, most hits filed as inhibitors; hit rate 0.12% among 410,000; note: % is set by controls: 0 for no effect and ±100 for the full control effect; nearly all actives have a fitted effect of over 50% in size
#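 Activity of T. brucei pyruvate kinase was followed by Kinase-Glo Plus luminescence after the enzyme reacted 45 min at room temperature with 130 uM ADP (final) and substrate. Test compounds were added before ADP at multiple concentrations.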
# Giardia growth: inhibitors of Giardia lamblia growth; hit rate 5% among 1,500; Giardia lamblia trophozoite growth inhibition; shares compounds with Giardia FBPA inh-1; Potency, µM (titrated, usually from 57.5 µM), for inactives: at the top dose activity change, negative = inhibition, most hits filed as inhibitors;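 note: trophozoites exposed to compound for 48 h at 37 °C; % is set by controls: 0 for no effect and ±100 for the full control effect; nearly all actives have a fitted effect of over 70% in size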
# Mammalian tox: counter-screen for Giardia aldolase inhibitors: mammalian cell toxicity | shares compounds with Giardia FBPA inh-1 | mammalian cell viability counter-screen, qHTS | Potency, µM (series often up to 57.5 µM), for the others: at the top dose viability change, negative = toxicity, hits mostly inhibitors | hit rate 4% among 1,500 | AID 2786;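 note: Chinese hamster ovary cells used as mammalian cytotoxicity surrogate; viability measured as cellular ATP by luminescence; compound exposure lasted 48 h before reading; % is set by controls: 0 for no effect and ±100 for the full control effect; nearly all actives have a fitted effect of over 60% in size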
# Giardia FBPA inh-2: confirmation of Giardia fructose-bisphosphate aldolase inhibitors. hit rate 5% among 1,500. Potency, µM (series often up to 57.5 µM), for the others: top-dose activity change, negative = inhibition, usual class: inhibitors. shares compounds with Giardia FBPA inh-1. AID 2787. purified Giardia aldolase enzyme activity, qHTS; note: % is set by controls: 0 for no effect and ±100 for the full control effect; nearly all actives have a fitted effect of over 45% in size
# Rabbit aldolase: selectivity test for Giardia aldolase inhibitors: rabbit aldolase; Potency, µM (highest dose often 57.5 µM), for the others: at the highest dose activity, negative = inhibition, usual class: inhibitors; Rabbit muscle FBPA enzyme inhibition, selectivity counter-screen; hit rate 4% among 1,500; shares compounds with Giardia FBPA inh-1; note: % is set by controls: 0 for no effect and ±100 for the full control effect; nearly all actives have a fitted effect of over 60% in size
# Target sequence (P00883 whole entry, looked up): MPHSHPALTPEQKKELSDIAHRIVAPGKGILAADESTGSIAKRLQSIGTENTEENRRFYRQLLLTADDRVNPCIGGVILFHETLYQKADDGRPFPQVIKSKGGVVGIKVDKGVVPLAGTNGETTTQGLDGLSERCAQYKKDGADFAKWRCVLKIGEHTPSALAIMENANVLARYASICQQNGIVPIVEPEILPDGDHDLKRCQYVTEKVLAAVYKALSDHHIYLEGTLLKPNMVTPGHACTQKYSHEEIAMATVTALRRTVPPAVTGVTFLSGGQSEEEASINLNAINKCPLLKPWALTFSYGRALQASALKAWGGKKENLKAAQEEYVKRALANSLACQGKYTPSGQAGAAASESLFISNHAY
# GAPDH coupling: GAPDH inhibition flagged for Giardia aldolase hits; shares compounds with Giardia FBPA inh-1; GAPDH coupling enzyme counterscreen, biochemical, qHTS; Potency, µM (titrated, usually from 57.5 µM), without a hit: at the top dose activity change, negative = inhibition, most hits filed as inhibitors; hit rate 6% among 1,500; AID 2795; note: % is set by controls: 0 for no effect and ±100 for the full control effect; nearly all actives have a fitted effect of over 55% in size
# * hit, by the source's call; ? = inconclusive; / = no result given; ! = a repeat was not active; [ ] = remark or other dose. A selection: hits, their analogues and other compounds. The true share with any hit is near 1.2%. Unless noted, calls come from the whole dose curve; as a rule, active = well fitted curve in the direction sought with a large enough effect; inconclusive = small, poorly fitted or top-dose-only effect, or another doubt; inactive = no such curve, though single readings can be large; an effect the other way counts as inactive or inconclusive. Potency is the fitted concentration of half-maximal effect.
SMILES,AMA1-RON2 inh,LmPK inhibitor,Giardia FBPA inh-1,NS1 inh,Tb PYK inh,Giardia growth,Mammalian tox,Giardia FBPA inh-2,Rabbit aldolase,GAPDH coupling
CC1=CC(=O)c2ccccc2C1=O,-14%,2%,?,-22%,1%,-8%[38.3 µM],-14%,?,?,?
NS(=O)(=O)c1ccc(-c2ccc(C=C3C(=O)NC(=S)NC3=O)o2)cc1,/,1%,?,1%,/,/,/,/,/,/
O=C(N/N=C\c1ccccn1)c1ccccc1O,64%,-7%,16µM*,/,1%,-23%,?,-4%,-4%,-7%
O=c1c(-c2cc(F)cc(F)c2)nc2cnc(Oc3ccccc3)nc2n1C1CC1,/,/,0%,/,2%,/,/,/,/,/
CCOc1cc(/C=N/Nc2nnc(C)n2N)ccc1O,63%,-1%,16µM*,-2%,2%,-17%,14%,?,?,?
O=C(O)CN(CCN(CC(=O)O)CC(=O)O)CCN(CC(=O)O)CC(=O)O,/,/,7.9µM*!,-35%,-9%,?,21%,?,14%,1%
O=C(NCCc1ccccc1)c1ccc(S(=O)(=O)N2CCCCC2)cc1,-3%,/,/,/,4%,/,/,/,/,/
O=C(Cc1ccccc1)NNC(=S)NC(=O)c1cccnc1,70%,4%,7.1µM*,10%,?,-22%,-3%,15%,9%,12%
COCCNC(=O)CNC(c1ccccc1)c1ccccc1,/,-10%,20µM*,/,/,11%,-9%,1%,4%,7%
COc1cc(/C=N\Nc2nncn2N)ccc1OC(C)=O,37%,-2%,25µM*,-1%,0%,-20%,-28%,?,?,?
COc1cc(CN2CCN(C(=O)c3ccccc3F)CC2)cc(OC)c1OC,?,-8%,28µM*,-10%,11%,1%[10.4 µM],-13%,0%,8%,11%
Cc1ccccc1OCC(O)Cn1c2ccccc2c2ccccc21 (stereo unspecified),44%,0%,-10%,-94%,-5%,/,/,/,/,/
Cc1ccc(Nc2nc(NCCO)c3ccccc3n2)cc1C,-21%,-3%,25µM*,-51%,1%,4%[10.4 µM],?,-2%,4%,-16%
COc1cccc(C2=NOC(C(=O)Nc3ccc(OC)c(OC)c3)C2)c1 (stereo unspecified),-8%,-1%,-10%,-70%,-2%,/,/,/,/,/
CCC1=C2CC[C@H]3C(=O)N(c4ccccc4)C(=O)[C@H]3[C@H]2[C@@]2(Cc3ccccc3)C(=NCCOC)OC(=O)N2C1=O,/,/,-2%,/,/,/,/,/,/,/
C/C(=N\N1C(=O)CSC1=S)c1ccc(Br)cc1,51%,4%,16µM*,/,-10%,-16%,6%,-12%,2%,-6%
CCCCc1nc(Cl)c(CO)n1Cc1ccc(-c2ccccc2-c2nnn[nH]2)cc1,-5%,/,/,/,-5%,/,/,/,/,/
O=S1(=O)N=C(N/N=C/c2cccs2)c2ccccc21,27%,-2%,2µM*,-10%,-4%,-3%[38.3 µM],-5%,1%,12%,4%
CC1CCN(c2ccc(/C=N\Nc3nncn3N)cc2[N+](=O)[O-])CC1,17%,1%,11µM*,-5%,-7%,11µM*,15%,?,-25%,?
O=C(Nc1sc2c(c1C(=O)O)CCC2)c1ccc(F)cc1,10%,-25%,14µM*,-4%,-3%,?,-14%,-26%,?,?

# Compound activity as filed in PubChem BioAssay.
